Assay outcomes deposited in PubChem BioAssay by several laboratories.
Rows were chosen to be rich in hits. Some 1.8% of all compounds tested hit in one or more screens of this group.
NLRP3 yeast inh – inhibitors of NALP3 inflammasome in yeast; inhibition, % at 10 µM; hit rate 0.39% among 330,000; Yeast reconstituted NLRP3/ASC/caspase-1, beta-gal luminescence, 24 h; AID 2825;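 active = inhibition of 50% or more; inactive = inhibition below 50%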
NALP1 yeast inh – inhibitors of NALP1 inflammasome in yeast; S. cerevisiae NALP1/ASC/caspase-1 growth, X-gal OD620, 72 h; inhibition, % at 10 µM; hit rate 0.61% among 280,000; in the data active = inhibition mostly above about 24%, no sharp cut-off; inactive = mostly below about 32%
Mot1-301 SUMO – blocks SUMOylation pathway, rescuing yeast Mot1-301 growth; S. cerevisiae Mot1-301 growth rescue, ATP luminescence, 38.5C; percent above DMSO median, 100 means doubled; growth rescue, % at 18.8 µM; hit rate 1% among 320,000;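 active = every valid replicate shows activation above 250% relative to neutral control wells; inactive = the rest, any valid replicate at or below 250%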
PolyA inhibitor – inhibitors of polyadenylation in S. cerevisiae | activity score, % at 12 µM | hit rate 0.02% among 300,000 | S. cerevisiae SKY197-pL101 polyadenylation reporter, beta-gal luminescence; efflux-impaired pdr1/pdr3 knockout yeast; score 100 = 6 SD above DMSO;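 active = lowest replicate activity score at least 50, where 100 means six control SD above control mean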;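 note: yeast exposed to compound for 9 h at 30 °C; higher score means more reporter readthrough which indicates perturbed polyadenylation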
Each line names hits and unclear results; the compound was inactive in the other large screens.

Cc1cc(C(=O)Nc2ccc3c(c2)OCCO3)ccc1[N+](=O)[O-]	NALP1 yeast inh 41
O=C(O)Cn1cc(/C=C2\SC(=O)N(c3ccccc3)C2=O)c2ccccc21	Mot1-301 SUMO 672.4
C=C1C(=O)C=C2CN(C(=O)c3ccccc3)[C@@](Cc3ccc(F)cc3)(C(=O)OC)[C@@H]12	NALP1 yeast inh 63.1
Nc1nc(-c2ccccc2)c(-c2ccccc2)s1	none (no result: Mot1-301 SUMO)
O=C(CCCn1c(=O)[nH]c2ccsc2c1=O)NCc1cccs1	NALP1 yeast inh 21.0
COc1ccc(NC(=O)NNC(=O)c2ccc(-c3ccccc3)cc2)cc1	none
O=C(COC(=O)c1ccccc1C(=O)c1ccccc1)NCc1ccc(F)cc1	Mot1-301 SUMO 336.8
COc1ccc(N2C(=O)CC(C)(C)CC2=O)cc1OC	none
CCOC(=O)c1c(C)n(-c2ccc(C)cc2)c2ccc(O)c(CN(C)C)c12	none (no result: PolyA inhibitor)
CCn1c(Cc2ccccc2)nnc1SCC(=O)Nc1ccc(N2CCOCC2)c(Cl)c1	none
CS(=O)(=O)N1CCN(c2ccc(NC(=O)COc3ccccc3[N+](=O)[O-])cc2)CC1	none
Cn1nnnc1SCC(=O)NC(=O)NCc1ccccc1	none
CC(=O)Nc1ccc(-c2csc(NC(=O)c3ccc(C)o3)n2)cc1	none
O=C(/C=C/c1cccc([N+](=O)[O-])c1)NCc1ccccc1	none
CC1(C)N=C(SCC(=O)Nc2ccc(Cl)cc2)C(c2ccc(Cl)cc2)=N1	NALP1 yeast inh 36.5
S=C1NC2(CCCC2)N=C1c1ccccc1	Mot1-301 SUMO 490.1
CC(=O)OC[C@]12CC[C@H]3[C@@](C)(CC[C@H]4C(C)(C)CCC[C@]34C)[C@@H]1C[C@H](C1=CC(=O)O[C@H]1OC(C)=O)O2	Mot1-301 SUMO 910.1 (no result: NALP1 yeast inh, PolyA inhibitor)
O=C1C2CC=C(Cl)CC2C(=O)N1CC1Cc2ccccc2CO1 (stereo unspecified)	none
CCOc1ccccc1Nc1nnc(SCC(=O)Nc2cccc(S(=O)(=O)NC3=NCCCCC3)c2)s1	Mot1-301 SUMO 677
O=C(Nc1ccccc1C(F)(F)F)N1CCC(N2CCCCC2)CC1	Mot1-301 SUMO 295.6
CN1CCC(Oc2ccc(Sc3ccccc3)cc2)CC1	NALP1 yeast inh 49
O=C(/C=C/Nc1cccc(F)c1)c1ccco1	none
Cc1nnc(NC(=O)CSc2nc3ccccc3[nH]2)s1	none
COc1ccc(CNc2ccccc2)cc1Br	none
CCCc1nc2ccccc2c(C(=O)OC2CCOC2=O)c1CC (stereo unspecified)	none
CCOc1ccc2nc(N3CCC(C(=O)NC4CCCCC4)CC3)sc2c1	Mot1-301 SUMO 344.3
O=C(/C=C/Nc1ccc(F)c(Cl)c1)c1ccco1	NALP1 yeast inh 31
Cc1ccc(C(=O)ONc2ccc(N=O)cc2)cc1	none
CCOC(=O)/C=C1\Nc2ccccc2OC1=O	NALP1 yeast inh 47
O=C(NNC(=O)c1cc(Br)c(Br)s1)c1csc(N2CCOCC2)n1	Mot1-301 SUMO 347 (no result: NALP1 yeast inh)
Cc1ccc(-c2nnn(CC(=O)Nc3nnc(C(C)C)s3)n2)cc1	NALP1 yeast inh 37.3
CCOC(=O)c1ccccc1NC(=O)Cc1ccccc1OC	Mot1-301 SUMO 391
COc1ccc(C2CC(c3cccs3)=NN2C(=O)CCl)cc1OC (stereo unspecified)	none
O=C(N/N=C/c1cc([N+](=O)[O-])ccc1N1CCCCCC1)c1ccccn1	none
COc1cccc(OC)c1C(=O)N1CCN(S(=O)(=O)c2ccc(C)cc2)CC1	none (no result: NALP1 yeast inh)
O=C(Nc1ccc(Cl)c(Cl)c1)O/N=C/c1ccncc1	Mot1-301 SUMO 517
N#Cc1ccc(-c2nc3ccccc3c(=O)n2O)cc1	none
CC(C)c1onc(C(=O)NCc2cccs2)c1[N+](=O)[O-]	none
COc1cccc(/C=N/Nc2nc(-c3cccnc3)nc3ccccc23)c1	Mot1-301 SUMO 313.7
COc1cccc(C2c3c(-c4ccccc4)n[nH]c3C(=O)N2c2ccc(C(=O)O)cc2)c1 (stereo unspecified)	none
O=C(Nc1ccccc1)N1CCc2ccccc2C1	NALP1 yeast inh 50.2
COCCNC(=O)c1cc2c3ccccc3n(C)c2s1	none
CCCOc1ccc(C(=O)NNC(=S)NC(=O)c2ccco2)cc1	none
CCN(CC)C(=O)Oc1ccc2c(c1)O/C(=C\c1ccco1)C2=O	PolyA inhibitor 59
